Screening results: PubChem BioAssay, National Center for Advancing Translational Sciences (NCATS)
Sampled rows, rich in hits. Any-hit rate of the full collection: about 2.4%.
PINK1 expr mod: PINK1 expression modulation; PINK1 immunofluorescence, high-content cytometry, 24 h; Potency, µM (doses to about 76.6 µM), inactives show top-dose activation (PINK1 increase), hits mostly activators; actives 0.2% (n = 410,000); AID 624263; active means well fitted activation curve with a large enough effect; inconclusive means small, poorly fitted or top-dose-only effect; cell line not stated here; further: % of control where 0% means no effect; nearly all actives have a fitted effect of over 65% in size
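Stable cell line treated 24 h with compounds at 5 concentrations (CCCP controls), then fixed and immunostained for PINK1 plus nuclear and cell stains; PINK1 immunofluorescence quantified by laser-scanning microplate cytometry.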
A549 viability: A549 cytotoxicity, counter-screen for Nrf2 inhibitors; A549 ARE-Fluc cells, CellTiter-Fluor viability, 18-24 h; Potency, µM (highest dose often 46 µM), for the others: top-dose activity change, negative = cytotoxicity, most hits filed as inhibitors; actives 0.16% (n = 390,000); AID 504648; further: on the % scale 0 is the no-effect control and ±100 the full control effect
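Cytotoxicity counterscreen: CellTiter-Fluor fluorescence was measured in A549 ARE_Fluc cells after 18-24 h of compound exposure in a concentration series. The subsequent BugLite luminescent read reports ARE-luciferase activity.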
Nrf2 ARE act: Nrf2 pathway activation | AREc32 ARE-luciferase reporter (MCF7-derived line), luminescence, 24 h | Potency, µM (highest dose often 46.1 µM), for the others: at the top dose activation, actives largely listed as activators | actives 0.31% (n = 410,000) | AID 624171; further: % of control where 0% means no effect; nearly all actives have a fitted effect of over 65% in size
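Reporter line AREc32 (ARE-Fluc), seeded overnight in OPTI-MEM with 5% FBS; compound pin-transferred, 24 hr at 37 deg C, 5% CO2; luminescent read-out.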
Nrf2 block: inhibitors of Nrf2 signaling | actives 2.1% (n = 360,000) | Potency, µM (top dose mostly 46 µM), inactives show at the highest dose activity change, negative = inhibition, most hits filed as inhibitors | AID 504444 | A549 ARE-Fluc reporter, luciferase luminescence, 18-24 h; further: on the % scale 0 is the no-effect control and ±100 the full control effect; nearly all actives have a fitted effect of over 60% in size
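A549 ARE_Fluc cells, 5000/well, 5% FBS OPTI-MEM; compounds in dose-response, 18-24 h at 37 °C/5% CO2; CellTiter-Fluor viability read (Ex 405/Em 525), then BugLite luciferase luminescence = Nrf2 activity.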
Epigenetic derep: derepresses silenced GFP reporter in murine cells. murine LDR cells, GFP reporter derepression, 30 h. Potency, µM (highest dose often 53.9 µM), without a hit: top-dose GFP activation, actives largely listed as activators. actives 0.2% (n = 280,000). AID 1865; further: % of control where 0% means no effect; nearly all actives have a fitted effect of over 60% in size
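GFP-positive cell count by laser-scanning cytometry (objects 20–120 um) after 30 h, 37 C compound exposure of murine LDR cells; reporter is CMV-GFP integrated at a silenced locus, inducible by HDAC or DNMT inhibitors.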
* = called active by the depositor; u = inconclusive; x = not tested or not shown; [ ] = dose if it differs, or a comment. Unless noted, the call rests on the fitted dose curve; in most records, active means well fitted curve in the direction sought with a large enough effect; inconclusive means small, poorly fitted or top-dose-only effect, or another doubt; inactive means no such curve, though single readings can be large; an effect the other way counts as inactive or inconclusive. Potency means the concentration at half of the fitted maximal effect.

SMILES	PINK1 expr mod	A549 viability	Nrf2 ARE act	Nrf2 block	Epigenetic derep
C=CCOC(=O)c1[nH]c2c(c1C)C(=O)CC(c1cc(OC)c(OC)c(OC)c1)C2 (configuration not stated)	2.2%	-30.0%	2.7%	10.3µM*	-1.0%
COc1ccc(-c2noc(CCCC(=O)NC3CCCC3)n2)cc1	-0.3%	u	-1.2%	11.6µM*	x
O=C(C1=C[C@H](c2csc3ccccc23)C[C@H](OCc2ccc(CO)cc2)O1)N1CCCCCCC1	0.9%	-19.0%	0.8%	23.1µM*	x
Cc1ccc(NC(=O)c2c(C)cc(C)nc2SCC(=O)Nc2ccc(Br)cc2)cc1	0.5%	-14.0%	1.8%	u	-1.6%
COc1ccc(COC(=O)N/N=C2/C[C@@H](O)[C@@H](O)[C@@H]3[C@H]4C(=O)N(c5ccc(F)cc5F)C(=O)[C@@H]4CC[C@@H]23)cc1	x	x	x	x	0.0%[10.1 µM]
O=[N+]([O-])c1cc(Cl)c2cccnc2c1O	5.6%	u	11.2%	u	u
Cc1ccc(Cn2c(NCCc3ccccc3)nc3c2c(=O)n(C)c(=O)n3C)cc1	-2.8%[38.3 µM]	-4.8%	-0.5%	14.6µM*	0.0%
COc1ccc(CC(=O)Nc2nc(-c3ccc(OC)c(OC)c3)cs2)cc1OC	2.6%	u	2.6%	14.6µM*	x
COc1ccccc1C(=O)NCCC(=O)Nc1ccc(S(=O)(=O)N2CC(C)CC(C)C2)cc1 (configuration not stated)	-0.5%	-6.0%	-0.7%	13µM*	x
Oc1cc(-c2ccc(N3CCCCC3)nc2)cc2cccnc12	12.6µM*	u	-1.6%	u	x
CCSc1nnc(NC(=O)[C@@H](NC(=O)c2cccc(C)c2)C(C)C)s1	2.4%	0.3%	1.8%	1.5%	0.0%
O=C(CC1SC(=Nc2ccc(OC(F)F)cc2)N(CCC2=CCCCC2)C1=O)Nc1ccccc1F (configuration not stated)	10.1%	-17.4%	6.9%	20.6µM*	-1.3%
Cc1ccc(C(=O)N/N=C(/CC(=O)c2cccs2)C(F)(F)F)cc1	44.7µM*	u	6.6%	u	-0.1%
Cc1c(C(=O)NCc2ccc3c(c2)OCO3)cnn1-c1ncc2c(n1)-c1ccccc1CC2	0.9%	x	x	x	x
O=c1oc2ccccc2cc1-c1nc2c(s1)CCc1ccccc1-2	0.9%	u	3.98µM*	u	3.0%
CCc1cccc(NC(=O)Cn2c(=O)n3nc(-c4cccc(F)c4)nc3c3ccccc32)c1	5.3%	-2.9%	5.62µM*	x	2.5%
COc1ccc(/C=C/c2c([N+](=O)[O-])c(=O)n(C)c(=O)n2C)c(OC)c1	7.0%	4.4%	3.1%	-14.8%	-5.4%
CC(C)c1c(C(=O)N2CCN(CCO)CC2)cnn1-c1nccc(-c2cccs2)n1	-0.1%	x	x	x	x
CCCN1CCC(=O)N(C(CSc2ccc(OC)cc2)CC(C)C)CC1 (configuration not stated)	x	-9.9%	x	u	x
CCN1CCN(Cc2ccc(NC(=O)c3ccc(C)c(NC(=O)c4nccn4C)c3)cc2C(F)(F)F)CC1	-1.1%	3.6%	-0.3%	-7.9%	14.4%
O=C(CSc1nc2cc(Cl)ccc2s1)NCC1CCCO1 (configuration not stated)	-0.9%	-10.4%	2.5%	11.6µM*	x
Clc1cccc(CNc2ncnc3nc[nH]c23)c1	1.3%	x	x	x	x
COc1ccccc1Nc1nn2c(=O)c3ccc(C(=O)NCCC4=CCCCC4)cc3nc2s1	-5.9%	u	-2.5%	u	0.7%
CCCCOc1cccc(C(=O)N(Cc2ccc(C)o2)c2ccccn2)c1	2.9%	-23.3%	1.0%	14.6µM*	0.0%
O=C(/C=C/Nc1ccc(Br)cc1F)c1ccco1	2.3%	-5.1%	u	u	0.1%
COc1ccccc1CNC(=O)c1cc2c(s1)-c1ccccc1OC2	-0.4%	-0.3%	0.6%	14.7%	0.8%
O=C(N/N=C/c1c[nH]c2ccccc12)c1cc(-c2ccc(-c3ccccc3)cc2)n[nH]1	-3.8%[38.3 µM]	18.4µM*	17.7%	u	-1.5%
COc1cc(-c2nn3c(-c4ccccc4)nnc3s2)cc(OC)c1OC	2.4%	x	3.3%	4.4%	-0.9%
Cn1c(=O)c2c(nc(N/N=C/c3cccs3)n2Cc2ccccc2)n(C)c1=O	1.3%	0.4%	0.4%	u	-2.0%
